# Many of the other results were omitted from the sample, so hits are more common in it than they were.
# 12-hLO inh: qHTS Assay for Inhibitors of 12-hLO (12-human lipoxygenase). purified 12-hLO, xylenol orange hydroperoxide absorbance. Potency, µM (series often up to 57.1 µM), inactives show at the top dose activity change, negative = inhibition, usual class: inhibitors. 150,000 compounds, 0.12% hits; note: nearly all actives have a fitted effect of over 55% in size
#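 Lipoxygenase turnover measured by absorbance at 573 and 405 nm after Fe-XO development. Human 12hLO 150 nM, arachidonate 40 uM, pH 7.0 Hepes buffer with detergent; 15 min compound preincubation, 30 min reaction.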
# 15-hLO-2 inh: qHTS Assay for Inhibitors of 15-hLO-2 (15-human lipoxygenase 2); Polyunsaturated fatty acid lipoxygenase ALOX15B (Homo sapiens), O15296; purified 15hLO-2, xylenol orange hydroperoxide absorbance; Potency, µM (titrated, usually from 57.1 µM), for inactives: top-dose activity change, negative = inhibition, usual class: inhibitors; 110,000 compounds, 0.56% hits; AID 881, 2007; note: nearly all actives have a fitted effect of over 60% in size
# Target sequence (O15296 whole entry, looked up): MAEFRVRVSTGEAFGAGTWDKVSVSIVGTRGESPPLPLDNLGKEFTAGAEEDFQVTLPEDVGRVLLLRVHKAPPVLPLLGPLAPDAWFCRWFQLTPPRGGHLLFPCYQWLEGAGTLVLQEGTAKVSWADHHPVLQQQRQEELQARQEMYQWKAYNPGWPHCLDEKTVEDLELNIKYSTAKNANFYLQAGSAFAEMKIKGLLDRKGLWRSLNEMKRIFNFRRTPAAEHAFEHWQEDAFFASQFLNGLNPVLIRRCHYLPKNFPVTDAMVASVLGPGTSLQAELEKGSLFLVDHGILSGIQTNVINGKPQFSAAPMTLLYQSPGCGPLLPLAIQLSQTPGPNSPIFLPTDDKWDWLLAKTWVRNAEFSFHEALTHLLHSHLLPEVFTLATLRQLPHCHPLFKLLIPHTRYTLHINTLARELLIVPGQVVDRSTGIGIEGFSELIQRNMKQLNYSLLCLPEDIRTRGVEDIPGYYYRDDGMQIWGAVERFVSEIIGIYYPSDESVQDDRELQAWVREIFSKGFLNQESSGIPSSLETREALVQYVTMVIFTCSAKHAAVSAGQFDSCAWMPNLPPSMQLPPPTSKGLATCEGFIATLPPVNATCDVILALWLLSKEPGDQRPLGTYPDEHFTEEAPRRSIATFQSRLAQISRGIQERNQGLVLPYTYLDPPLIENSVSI
#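 Purified human 15hLO-2 (50 nM final) preincubated with compounds 15 min at room temperature in 25 mM Hepes pH 7.5, 0.01% Triton X-100, then 45 uM arachidonic acid added for 90 min; hydroperoxide detected via ferrous/xylenol orange, 573/405 nm absorbance ratio.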
# * hit, by the source's call; ? = inconclusive; · = no result shown; [ ] = dose if it differs, or a comment. Calls come from the whole dose curve; as a rule, active = well fitted curve in the direction sought with a large enough effect; inconclusive = small, poorly fitted or top-dose-only effect, or another doubt; inactive = no such curve, though single readings can be large; an effect the other way counts as inactive or inconclusive. % is set by controls: 0 for no effect and ±100 for the full control effect; potency is the fitted concentration of half-maximal effect.
SMILES,12-hLO inh,15-hLO-2 inh
CNC(=S)NCCC(c1ccccc1)c1ccccc1,-6.2%,·
Cc1ccc(C(=O)c2c(C)oc3c2C(=O)C(=O)c2ccccc2-3)cc1,?,25.1µM*
CCCCc1ccc(/C=C2\C(=O)c3ccccc3C(O)=C2C(=O)OCC)cc1,-9.2%,10µM*
COc1ccc2cccc(N3CCN(CCNC(=O)c4ccc(F)cc4)CC3)c2c1,-25.8%,47.1%
CCC(O)OC(O)CC (stereo not given),6.4%,3.0%
Cc1[nH]n(-c2ccccc2)c(=O)c1C=Nc1cccc2cccnc12,10.9%,·
Cc1c(Cl)cccc1NC(=S)NCC(C)C,-4.3%,·
COc1cc2cc3c4c(cc(OC)c(OC)c4c2cc1OC)CCN3C,?,12.6µM*
CC[C@H](C)N(C)C(=O)c1cc2ccccc2c(-c2ccccc2Cl)n1,-2.8%,5.1%
COc1ccc(OC)c(C2CC(=O)N3CN(c4ccccc4)CSC3=C2C#N)c1 (stereo not given),?,10µM*
[O][C@H]1[C@@H](O)[C@@H](CO)O[C@@H](O[C@@H]2[C@@H]3OC[C@H]2O[C@H](O[C@@H]2[C@@H](O)[C@H](C[C@@H]4[C@@H]5OC[C@H]4O[CH][C@@H]5O)O[C@H](CO)[C@@H]2OS(=O)(=O)O)[C@@H]3OS(=O)(=O)O)[C@@H]1O,-2.8%[0.00818 µM],-0.7%[0.0915 µM]
CS(=O)(=O)Nc1ccc(Nc2c3ccccc3nc3ccccc23)cc1,-3.4%[11.4 µM],?
CCOC(=O)C1=C(C)NC(C)=C(C(=O)OC)[C@@H]1c1cccc(Cl)c1Cl,-10.0%[25.6 µM],4.6%[25.6 µM]
CCOC(=O)C1=C(C)NC(C)=C(C(=O)OC)[C@H]1c1cccc(Cl)c1Cl,-4.8%,-4.9%
Cc1cccc(N2CSC3=C(C#N)C(c4ccc(C)o4)CC(=O)N3C2)c1 (stereo not given),-25.6%,?
COc1ccc(C2CC(=O)N3CN(c4ccc(C)c(Cl)c4)CSC3=C2C#N)cc1 (stereo not given),-26.9%,15.8µM*
CCOC(=O)CNc1oc(-c2ccccc2)nc1-c1ccccc1,-1.0%,·
c1ccc(CNc2cc(-c3cccnc3)ncn2)cc1,·,-2.9%
COC(=O)[C@@H]1C[C@H]1[C@@H](NC(=O)Oc1ccc(F)cc1)c1ccccc1,-0.2%,12.2%
O=C(O)c1cc(S(=O)(=O)N2CCOCC2)ccc1N1CCOCC1,-2.0%,-2.4%
Cc1cccc(OCCn2c(S(=O)(=O)O)nc3ccccc32)c1,-1.5%,-3.9%
O=C(Nc1ccc(N2CCCC2)cc1)C(Cl)c1ccccc1 (stereo not given),-9.9%,12.6µM*
CS(=O)(=O)N1CCN(c2ccc(NC(=O)C(c3ccccc3)c3ccccc3)cc2)CC1,-2.8%,·
Cc1c(Cl)cccc1NC(=S)NCc1ccccc1Cl,10µM*,·
CN1CCN(C(c2cccnc2)c2ccc3cccnc3c2O)CC1 (stereo not given),1.58µM*,73.1%
SMILES,12-hLO inh,15-hLO-2 inh
Cc1oc2c(c1C(=O)c1ccc(Cl)cc1)C(=O)C(=O)c1ccccc1-2,-4.5%,?
C/C(=N\NC(=S)NCCc1ccccc1)c1ccc(C)cc1,14.1µM*,·
CCOC(=O)C1=C(O)/C(=C\c2cccc(OC)c2)N=C1C,-4.5%,-24.3%
O=S(=O)(c1ccc2oc3ccccc3c2c1)N1CCOCC1,6.7%,2.4%
C=C1C(=O)[C@]23[C@H](O)[C@H]1CC[C@H]2[C@@]12COC3(O)[C@H](O)[C@@H]1C(C)(C)CC[C@@H]2O,-11.9%[0.00818 µM],9.4%[0.0915 µM]
COc1ccccc1NC(=S)NC(=O)CCCOc1ccc(Cl)cc1Cl,?,20µM*
CCc1ccccc1N1CSC2=C(C#N)C(c3ccccc3F)CC(=O)N2C1 (stereo not given),?,10µM*
O=c1c(-c2cc(F)cc(F)c2)nc2cnc(N3CCNCC3)nc2n1Cc1cccs1,2.0%,7.3%
Cc1c(Cl)cccc1NC(=S)NCCC(c1ccccc1)c1ccccc1,7.94µM*,·
O=C(NC1CCN(Cc2ccccc2)CC1)c1ccc(-n2c(=O)c(=O)[nH]c3ccccc32)cc1,-5.6%,·
O=C(c1ccccc1)c1ccc2n1CC[C@H]2C(=O)O,2.5%[25.6 µM],-6.9%[25.6 µM]
O=c1c2ccccc2sn1-c1cc(S(=O)(=O)N2CCOCC2)ccc1N1CCOCC1,2.24µM*,0.501µM*
OC[C@H](S)CS,-7.2%[11.4 µM],?
COc1cc(NC(=S)NCCC(c2ccccc2)c2ccccc2)cc(OC)c1,22.4µM*,·
COc1ccc2ccccc2c1C1CC(=O)N2CN(C3CCCCC3)CSC2=C1C#N (stereo not given),-21.9%,?
C/C(=N\NC(=S)NCCc1ccccc1)c1ccc(C#N)cc1,-0.6%,?
COc1cc(OC)c(C2CC(=O)N3CN(c4ccccc4C)CSC3=C2C#N)cc1OC (stereo not given),-11.1%,?
COc1ccc(-c2nc3c(c4c2C[C@H](c2ccccc2)OC4)CN(S(=O)(=O)c2ccc(NC(C)=O)cc2)CC3)c(C)c1,-1.8%[11.4 µM],·
COc1ccc(C2CC(=O)N3CN(c4ccccc4F)CSC3=C2C#N)cc1OC (stereo not given),-19.2%,?
NCCC[C@@H](CC(=O)N[C@@H]1CCCC[C@H]1C(=O)N[C@H](CC(=O)N[C@@H](CCC(=O)O)CC(=O)O)Cc1ccccc1)NC(=O)C[C@H](CO)NC(=O)[C@@H]1CNCC[C@H]1N,1.7%,·
CC1/C=C/C=C/C=C/C=C/C=C/C=C/C=C/C(OC2OC(C)C(O)C(N)C2O)CC2O[C@@](O)(CC(O)CC(O)C(O)CCC(O)CC(O)CC(=O)OC(C)[C@H](C)C1O)CC(O)C2C(=O)O (stereo not given in full),-6.0%,-23.4%
COc1cc2c(cc1OC)C(=O)N(C)CC2,2.0%,-5.2%
O=c1c2ccccc2sn1-c1cc(S(=O)(=O)N2CCOCC2)ccc1N1CCCC1,0.501µM*,1µM*
COc1ccc(C2CC(=O)N3CN(Cc4ccco4)CSC3=C2C#N)cc1 (stereo not given),-15.9%,-29.0%
CCCC(=O)NC(=S)Nc1ccccc1OC,-17.0%,-15.3%
SMILES,12-hLO inh,15-hLO-2 inh
O=C1N=C(c2ccccc2)S/C1=C\c1cccs1,-9.7%,10µM*
COc1ccc(N2CSC3=C(C#N)C(c4cccc(OC)c4OC)CC(=O)N3C2)cc1 (stereo not given),-25.6%,12.6µM*
Cc1cccc(OCCn2c(=S)[nH]c3ccccc32)c1,28.2µM*,·
Cc1[nH]n(-c2ccccc2)c(=S)c1C=Nc1cccc([N+](=O)[O-])c1,31.6µM*,10µM*
CCOC(=O)c1c(C)oc2c1c(C(c1cccnc1)N1CCN(C)CC1)c(O)c1ccccc12 (stereo not given),-28.1%,6.6%
CN=C1N[C@H](c2ccccc2)N(c2ccccc2)S1,?,25.1µM*
Cc1c(Cl)cccc1NC(=S)NCCC(C)C,-13.5%,?
COc1ccc(-c2cc(C(=O)N/N=C\c3cc(OC)c(OC)c(OC)c3)[nH]n2)cc1,2.1%,·
Cc1ccccc1-c1cncnc1NCc1cccs1,·,29.6%
Cc1nn(C)c2nc(NNC(=O)Nc3cc(Cl)nc(Cl)c3)cc(C(C)C)c12,-6.0%[0.00818 µM],-8.0%[0.0915 µM]
COc1ccc2ccccc2c1C1CC(=O)N2CN(Cc3ccco3)CSC2=C1C#N (stereo not given),-12.8%,12.6µM*
O=C1N=C(N2CCN(c3ccccc3)CC2)S/C1=C/c1cccs1,-9.1%,·

# Screening results: PubChem BioAssay, National Center for Advancing Translational Sciences (NCATS)
